Experimental data: the supplement of paper PMC6555819

How the values were obtained:
Experiment in all cases: PBM binding z-score (relative to random genomic background probes); higher = stronger binding; sequences stand for … in GC…GCGATTGACAGCGTAGAATGAAGG
[1] = system: FXR:RXRa (NR concentration 270 nM, RXRa partner concentration 90 nM)
Method in brief: (§1)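 For binding z-scores, the reference was random background probes on custom Agilent 4×180K protein-binding microarrays. These arrays were incubated 1 h with ligand-free nuclear receptor dimers in PBS pH 7.4, 2% milk, 0.02% Triton X-100, 1 mM DTT, 0.2 mg/mL BSA and 0.4 mg/ml salmon testes DNA. Fluorescence was scanned after antibody detection of each partner (one per run) and regression-normalized.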

[2] = system: LXRa:RXRa (NR concentration 270 nM, RXRa partner concentration 90 nM)
Method in brief: as §1

[3] = system: LXRa homodimer (NR concentration 270 nM)
Method in brief: as §1

[4] = system: LXRb:RXRa (NR concentration 270 nM, RXRa partner concentration 90 nM)
Method in brief: as §1

[5] = system: LXRb homodimer (NR concentration 270 nM)
Method in brief: as §1

[6] = system: PPARa:RXRa (NR concentration 270 nM, RXRa partner concentration 90 nM)
Method in brief: as §1

[7] = system: PPARg:RXRa (NR concentration 180 nM, RXRa partner concentration 90 nM)
Method in brief: as §1

[8] = system: PPARg:RXRa 270nM:90nM, anti-RXR (NR concentration 270 nM, RXRa partner concentration 90 nM)
Method in brief: as §1

[9] = system: PPARg:RXRa 30nM:10nM, anti-RXR (NR concentration 30 nM, RXRa partner concentration 10 nM)
Method in brief: as §1

[10] = system: PPARg:RXRa 90nM:30nM, anti-RXR (NR concentration 90 nM, RXRa partner concentration 30 nM)
Method in brief: as §1

[11] = system: PPARg:RXRa DBDmut IVT, anti-RXR (DBD mutation: RXRa K156A/R161A, NR concentration 270 nM, RXRa partner concentration 90 nM)
Method in brief: as §1

[12] = system: PPARg:RXRa IVT, anti-PPARg (NR concentration 270 nM, RXRa partner concentration 90 nM)
Method in brief: as §1

[13] = system: PPARg DBDmut:RXRa IVT, anti-PPARg (DBD mutation: PPARg1 K132A/R137A, NR concentration 270 nM, RXRa partner concentration 90 nM)
Method in brief: as §1

[14] = system: PPARg DBDmut IVT, anti-PPARg (DBD mutation: PPARg1 K132A/R137A, NR concentration 270 nM)
Method in brief: as §1

[15] = system: PPARg homodimer (NR concentration 180 nM)
Method in brief: as §1

[16] = system: PXR:RXRa (NR concentration 270 nM, RXRa partner concentration 90 nM)
Method in brief: as §1

[17] = system: PXR homodimer (NR concentration 270 nM)
Method in brief: as §1

[18] = system: RARa:RXR (NR concentration 270 nM, RXRa partner concentration 90 nM)
Method in brief: as §1

[19] = system: RARa homodimer (NR concentration 270 nM)
Method in brief: as §1

[20] = system: RARb:RXRa (NR concentration 270 nM, RXRa partner concentration 90 nM)
Method in brief: as §1

Sequence	PBM binding z-score [1]	PBM binding z-score [2]	PBM binding z-score [3]	PBM binding z-score [4]	PBM binding z-score [5]	PBM binding z-score [6]	PBM binding z-score [7]	PBM binding z-score [8]	PBM binding z-score [9]	PBM binding z-score [10]	PBM binding z-score [11]	PBM binding z-score [12]	PBM binding z-score [13]	PBM binding z-score [14]	PBM binding z-score [15]	PBM binding z-score [16]	PBM binding z-score [17]	PBM binding z-score [18]	PBM binding z-score [19]	PBM binding z-score [20]
CCGAGTAGGTTATGGGTCATTCAGGCAACGGTGA	2.41	2.13	0.794	2.57	0.212	4.37	7.07	6.9	5.78	6.93	3.95	4.54	-0.0117	-0.483	1.77	2.17	0.442	3.06	1.09	2.3
AGTCAAAGTTCCGGACGAGGTAACGTAAAGCACG	-0.0931	-0.354	-0.166	-0.301	-0.695	-0.0739	0.679	0.221	-0.0701	0.189	-0.341	0.284	0.0206	-0.236	-0.335	-0.34	-0.452	0.0687	-0.122	0.265
CTACCAAGGTGGACAAGGTCGTTGATTACTATTC	0.175	0.496	0.259	0.805	-0.653	0.861	0.061	0.155	-0.189	-0.0308	0.0779	0.0174	-1.17	0.143	0.0242	1.28	0.687	1.16	0.219	0.561
CCTCGGAGGACAGAAGGTAAGAGCTGTCCGCTTT	-0.304	-0.532	-0.965	-1.02	-1.17	-0.652	-0.402	-0.815	-1.03	-0.914	-0.432	-0.658	-1.58	-1.77	-0.354	-0.918	-0.487	-0.713	-0.583	0.19
TCATATAGGTAAACTGGTGAAAGTCCGTAAGTTA	0.534	0.478	0.129	0.808	-0.0343	1.05	0.842	2.31	3.92	3.07	3.83	2.69	1.43	1.35	0.515	0.463	0.739	0.446	1.61	0.361
GCGTACGGGTCAAAGGTTATAGCATGAATAGAAT	7.58	5.75	0.516	5.7	-0.18	6.8	10.5	8.74	8.99	9.27	2.3	4.85	0.234	2	4.07	6.11	0.08	8.62	0.0431	4.64
AGTCAAAGTTCAGGACGAGGTAACGTACAGCACG	4.02	3.94	1.42	1.7	0.128	3.3	4.64	4.76	2.19	3.73	-0.265	2.01	0.413	0.297	1.59	2.95	0.808	3.01	0.256	4.18
ATACCAAGGTGATCGTGAGGTCGTTGAAACTAAC	2.15	1.49	0.854	1.6	0.171	2.03	0.268	0.273	-0.226	0.172	0.647	1.34	0.138	0.0797	1.05	3.33	1.61	2.57	0.829	1.7
CGGACTAGGTCAAGGACAGTGAATCTCCGCACGC	2.94	1.81	-0.0937	1.01	-0.662	3.77	5.95	5.25	2.5	4.61	7.61	7.26	-0.333	-0.703	0.837	0.934	-0.0489	1.7	0.338	3.49
CGAACTAGGTCATCCAGGACAGTGAATACATTGA	4.28	2.79	0.603	2.04	0.134	4.91	7.69	6.5	4.15	6.05	8.1	8.47	3.54	2.16	1.36	2.06	1.61	2.38	0.896	3.91
TCTAGCAGGGCAGAGGGTCACTCAAGAGGTACGG	1.06	1.06	-0.469	1.04	-0.996	2.51	2.06	3.48	2.03	3.63	1.26	1.9	-0.31	-0.497	1.22	1.7	-0.546	2.42	-0.749	2.61
CCAGCTAGGTCATGGTCAGCTAATCTACAGTATG	3.52	2.28	0.125	1.63	-0.361	3.57	2.98	3.29	0.995	2.17	4.7	4.17	0.901	0.516	1.52	1.12	-0.327	2.34	0.48	3.97
CCGAGTAGGTTATAGGGCATTCAGGCAACGGTGA	0.59	0.988	0.388	0.765	-0.185	3.47	6.04	6.43	4.96	6.5	3.99	4.27	0.108	-0.169	1.05	0.219	-0.129	0.863	0.46	1.24
TCTCGGAGGACACGAAGGTCGGAGCTTTCCAGAG	0.628	-0.0853	-0.898	-0.334	-1.43	0.339	-0.0942	1.17	1.87	1.67	1.25	0.119	-2.18	-1.55	-0.462	0.265	-0.139	0.366	-1.24	1.81
TATACCGGGTCAAAGGCCAGAGTACGAATGTCGA	5.68	5.19	1.56	3.95	1.32	6.35	8.61	7.39	6.12	7.45	2.58	5.47	0.885	1.2	2.12	3.61	0.647	4.89	0.935	3.88
